# This is part of a sample that, as a whole, favours compounds with a hit. Of some 79,000 tested, about 15% had one in any assay. Values without a mark were called inactive. Activity calls are given as the source filed them. Rule as the data show it: active = growth inhibition above about 70%; inactive = the rest.
# Assays:
# [1] = NCI Yeast Anticancer Drug Screen. Data for the rad52 strain (AID 147);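 also: 0% = growth of vehicle-treated control cultures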; settings: S. cerevisiae rad52 mutant growth inhibition, stronger effect = higher value
# Outline: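 Measured: yeast growth inhibition. System: strain with a defined DNA damage repair alteration. Reference: vehicle-treated control cultures.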
# [2] = NCI Yeast Anticancer Drug Screen. Data for the wt1 strain (AID 149);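 also: 0% = growth of vehicle-treated wt1 cultures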; settings: S. cerevisiae wt1 strain (SPY 50644) growth inhibition, stronger effect = higher value
# Outline: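 Vehicle-normalised growth inhibition; strain wt1; compound exposure.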
# [3] = NCI Yeast Anticancer Drug Screen. Data for the rad50EPP+ strain (AID 151);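 also: 0% = growth of vehicle-treated control cultures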; settings: S. cerevisiae rad50 mutant strain, stronger effect = higher value
# Outline: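 One strain with a rad50 alteration (rad50EPP+) was compound-treated, its growth then compared to that of vehicle controls.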
# [4] = NCI Yeast Anticancer Drug Screen. Data for the mgt1 strain (AID 153); settings: S. cerevisiae mgt1 mutant growth inhibition, stronger effect = higher value
# Outline: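 After exposure of the mgt1 yeast mutant to compound, growth was measured and reported as inhibition compared with vehicle controls.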
# [5] = NCI Yeast Anticancer Drug Screen. Data for the rad50 strain (AID 155);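 also: 0% = growth of vehicle-only cultures of the same strain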; settings: S. cerevisiae rad50 strain growth inhibition, stronger effect = higher value
# Outline: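 A DNA repair-deficient yeast mutant serves as the test organism; compound-induced growth inhibition is calculated against vehicle-treated cells.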
# [6] = NCI Yeast Anticancer Drug Screen. Data for the mec2-1 strain (AID 157); settings: S. cerevisiae mec2-1 strain, stronger effect = higher value
# Outline: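 Test agents were screened against the mec2-1 yeast strain, with defined DNA repair or cell cycle alteration. Growth was scored as inhibition against vehicle-only controls.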
# [7] = NCI Yeast Anticancer Drug Screen. Data for the rad14 strain (AID 159);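 also: 0% = growth of vehicle-treated control cultures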; settings: S. cerevisiae rad14 strain growth inhibition, stronger effect = higher value
# Outline: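 Vehicle-treated cultures served as the baseline for growth inhibition of a DNA repair-mutant yeast strain exposed to each compound.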
# [8] = NCI Yeast Anticancer Drug Screen. Data for the sgs1 mgt1 strain (AID 161);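 also: 0% = growth of cultures given vehicle only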; settings: S. cerevisiae sgs1 mgt1 strain, stronger effect = higher value
# Outline: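 Genetically altered yeast, compound exposure, growth inhibition relative to vehicle.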
# [9] = NCI Yeast Anticancer Drug Screen. Data for the CLN2oe strain (AID 163);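 also: 0% = growth of vehicle-only control cultures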; settings: S. cerevisiae CLN2oe strain, stronger effect = higher value
# Outline: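 Here, growth inhibition in a cell-cycle-altered yeast strain after compound exposure was quantified against vehicle control growth.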
# [10] = NCI Yeast Anticancer Drug Screen. Data for the cln2 rad14 strain (AID 165);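 also: 0% = growth equal to vehicle treated cultures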; settings: S. cerevisiae cln2 rad14 strain, stronger effect = higher value
# Outline: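 Growth of compound-exposed yeast (cln2 rad14 genotype) measured and expressed as inhibition relative to vehicle.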
# [11] = NCI Yeast Anticancer Drug Screen. Data for the bub3 strain (AID 167); settings: S. cerevisiae bub3 mutant strain, stronger effect = higher value
# Outline: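 Inhibition values come from growth of compound-treated mutant yeast normalised to vehicle-treated controls.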
# [12] = NCI Yeast Anticancer Drug Screen. Data for the wt2 strain (AID 169);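 also: 0% = growth of vehicle-treated yeast cultures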; settings: S. cerevisiae wt2 strain growth inhibition, stronger effect = higher value
# Outline: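 Genetically defined yeast strains from a DNA-repair/cell-cycle panel were used. Compound-exposed yeast growth was measured, and the inhibition was calculated relative to vehicle treatment.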
# [13] = NCI Yeast Anticancer Drug Screen. Data for the mlh1 strain (AID 171);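 also: 0% = growth of vehicle-treated control cultures of the same strain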; settings: S. cerevisiae mlh1 strain growth inhibition, stronger effect = higher value
# Outline: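 Here the genetically defined yeast mutant is grown with each compound, and the extent to which its growth falls below that of vehicle-exposed cells is reported.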
# [14] = NCI Yeast Anticancer Drug Screen. Data for the sgs1 strain (AID 173);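 also: 0% = growth of vehicle-only control cultures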; settings: S. cerevisiae sgs1 mutant, stronger effect = higher value
# Outline: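 Relative growth inhibition, referenced to vehicle, was determined in a yeast strain with a defined alteration affecting DNA damage repair or cell cycle control after compound exposure.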
# [15] = NCI Yeast Anticancer Drug Screen. Data for the mlh1 rad18 strain (AID 175); settings: S. cerevisiae mlh1 rad18 strain growth inhibition, stronger effect = higher value
# Outline: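 In this whole-cell yeast screen, a strain with altered DNA damage repair is challenged with compound, and its growth is measured against matched vehicle-treated controls.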
# [16] = NCI Yeast Anticancer Drug Screen. Data for the rad18 strain (AID 177); settings: S. cerevisiae rad18 mutant growth inhibition, stronger effect = higher value
# Outline: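 Screen uses a yeast strain with a defined lesion in DNA damage repair; compound effect is read as loss of growth compared to untreated vehicle cultures.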
# [17] = at 5.0 µM (retest, dose inferred, filed as 0.5)
# [18] = at 50.0 µM (retest, dose inferred, filed as 5.0)
compound,measurement,setting,value
O=C1C=CC(=Nc2cccc3c2-c2ccccc2C3=O)O1,growth inhibition,[1]; at 1.2 µM,3%
same,growth inhibition,[1]; at 3.7 µM,16%
same,growth inhibition,[1]; at 11.0 µM,67%
same,growth inhibition,[1]; at 33.0 µM,97% (active)
same,growth inhibition,[1]; at 100.0 µM,98% (active)
same,growth inhibition,[2]; at 1.2 µM,-2%
same,growth inhibition,[2]; at 3.7 µM,8%
same,growth inhibition,[2]; at 11.0 µM,42%
same,growth inhibition,[2]; at 33.0 µM,99% (active)
same,growth inhibition,[2]; at 100.0 µM,99% (active)
same,growth inhibition,[3]; at 1.2 µM,4%
same,growth inhibition,[3]; at 3.7 µM,24%
same,growth inhibition,[3]; at 11.0 µM,61%
same,growth inhibition,[3]; at 33.0 µM,89% (active)
same,growth inhibition,[3]; at 100.0 µM,97% (active)
same,growth inhibition,[4]; at 1.2 µM,1%
same,growth inhibition,[4]; at 3.7 µM,17%
same,growth inhibition,[4]; at 11.0 µM,71% (active)
same,growth inhibition,[4]; at 33.0 µM,99% (active)
same,growth inhibition,[4]; at 100.0 µM,99% (active)
same,growth inhibition,[5]; at 1.2 µM,3%
same,growth inhibition,[5]; at 3.7 µM,19%
same,growth inhibition,[5]; [17],26%
same,growth inhibition,[5]; at 11.0 µM,79% (active)
same,growth inhibition,[5]; at 33.0 µM,98% (active)
same,growth inhibition,[5]; [18],99% (active)
same,growth inhibition,[5]; at 50.0 µM,99.5% (active)
same,growth inhibition,[5]; at 100.0 µM,97% (active)
same,growth inhibition,[6]; at 1.2 µM,6%
same,growth inhibition,[6]; at 3.7 µM,23%
same,growth inhibition,[6]; [17],36%
same,growth inhibition,[6]; at 11.0 µM,75% (active)
same,growth inhibition,[6]; at 33.0 µM,99% (active)
same,growth inhibition,[6]; [18],99% (active)
same,growth inhibition,[6]; at 50.0 µM,99.5% (active)
same,growth inhibition,[6]; at 100.0 µM,99% (active)
same,growth inhibition,[7]; at 1.2 µM,5%
same,growth inhibition,[7]; at 3.7 µM,18%
same,growth inhibition,[7]; at 11.0 µM,94% (active)
same,growth inhibition,[7]; at 33.0 µM,99% (active)
same,growth inhibition,[7]; at 100.0 µM,98% (active)
same,growth inhibition,[8]; [17],36%
same,growth inhibition,[8]; [18],99% (active)
same,growth inhibition,[8]; at 50.0 µM,99.6% (active)
same,growth inhibition,[9]; at 1.2 µM,-3%
same,growth inhibition,[9]; at 3.7 µM,5%
same,growth inhibition,[9]; at 11.0 µM,60%
same,growth inhibition,[9]; at 33.0 µM,99% (active)
same,growth inhibition,[9]; at 100.0 µM,98% (active)
same,growth inhibition,[10]; [17],14%
same,growth inhibition,[10]; [18],99% (active)
same,growth inhibition,[10]; at 50.0 µM,98.7% (active)
same,growth inhibition,[11]; at 1.2 µM,-7%
same,growth inhibition,[11]; at 3.7 µM,0%
same,growth inhibition,[11]; [17],14%
same,growth inhibition,[11]; at 11.0 µM,72% (active)
same,growth inhibition,[11]; at 33.0 µM,97% (active)
same,growth inhibition,[11]; [18],99% (active)
same,growth inhibition,[11]; at 50.0 µM,99.7% (active)
same,growth inhibition,[11]; at 100.0 µM,98% (active)
same,growth inhibition,[12]; at 1.2 µM,-3%
same,growth inhibition,[12]; at 3.7 µM,12%
same,growth inhibition,[12]; at 11.0 µM,79% (active)
same,growth inhibition,[12]; at 33.0 µM,99% (active)
same,growth inhibition,[12]; at 100.0 µM,99% (active)
same,growth inhibition,[13]; at 1.2 µM,7%
same,growth inhibition,[13]; at 3.7 µM,18%
same,growth inhibition,[13]; at 11.0 µM,84% (active)
same,growth inhibition,[13]; at 33.0 µM,99% (active)
same,growth inhibition,[13]; at 100.0 µM,99% (active)
same,growth inhibition,[14]; at 1.2 µM,7%
same,growth inhibition,[14]; at 3.7 µM,25%
same,growth inhibition,[14]; at 11.0 µM,83% (active)
same,growth inhibition,[14]; at 33.0 µM,99% (active)
same,growth inhibition,[14]; at 100.0 µM,99% (active)
same,growth inhibition,[15]; [17],28%
same,growth inhibition,[15]; [18],99% (active)
same,growth inhibition,[15]; at 50.0 µM,85% (active)
same,growth inhibition,[16]; at 1.2 µM,8%
same,growth inhibition,[16]; at 3.7 µM,23%
same,growth inhibition,[16]; at 11.0 µM,83% (active)
same,growth inhibition,[16]; at 33.0 µM,99% (active)
same,growth inhibition,[16]; at 100.0 µM,98% (active)
O=[N+]([O-])c1ccc(/C=C\c2ccc3c(c2)OCO3)c([N+](=O)[O-])c1,growth inhibition,[1]; at 1.2 µM,3%
same,growth inhibition,[1]; at 3.7 µM,12%
same,growth inhibition,[1]; at 11.0 µM,26%
same,growth inhibition,[1]; at 33.0 µM,54%
same,growth inhibition,[1]; at 100.0 µM,83% (active)
same,growth inhibition,[2]; at 1.2 µM,-2%
same,growth inhibition,[2]; at 3.7 µM,-2%
same,growth inhibition,[2]; at 11.0 µM,2%
same,growth inhibition,[2]; at 33.0 µM,6%
same,growth inhibition,[2]; at 100.0 µM,35%
same,growth inhibition,[3]; at 1.2 µM,12%
same,growth inhibition,[3]; at 3.7 µM,30%
same,growth inhibition,[3]; at 11.0 µM,69%
same,growth inhibition,[3]; at 33.0 µM,84% (active)
same,growth inhibition,[3]; at 100.0 µM,78% (active)
same,growth inhibition,[4]; at 1.2 µM,-2%
same,growth inhibition,[4]; at 3.7 µM,2%
same,growth inhibition,[4]; at 11.0 µM,5%
same,growth inhibition,[4]; at 33.0 µM,20%
same,growth inhibition,[4]; at 100.0 µM,17%
same,growth inhibition,[5]; at 1.2 µM,3%
same,growth inhibition,[5]; at 3.7 µM,15%
same,growth inhibition,[5]; [17],33%
same,growth inhibition,[5]; at 11.0 µM,29%
same,growth inhibition,[5]; at 33.0 µM,54%
same,growth inhibition,[5]; [18],92% (active)
same,growth inhibition,[5]; at 50.0 µM,85.2% (active)
same,growth inhibition,[5]; at 100.0 µM,85% (active)
same,growth inhibition,[6]; at 1.2 µM,-3%
same,growth inhibition,[6]; at 3.7 µM,-3%
same,growth inhibition,[6]; [17],9%
same,growth inhibition,[6]; at 11.0 µM,3%
same,growth inhibition,[6]; at 33.0 µM,20%
same,growth inhibition,[6]; [18],97% (active)
same,growth inhibition,[6]; at 50.0 µM,83% (active)
same,growth inhibition,[6]; at 100.0 µM,80% (active)
same,growth inhibition,[7]; at 1.2 µM,1%
same,growth inhibition,[7]; at 3.7 µM,2%
same,growth inhibition,[7]; at 11.0 µM,12%
same,growth inhibition,[7]; at 33.0 µM,24%
same,growth inhibition,[7]; at 100.0 µM,80% (active)
same,growth inhibition,[8]; [17],11%
same,growth inhibition,[8]; [18],88% (active)
same,growth inhibition,[8]; at 50.0 µM,78.6% (active)
same,growth inhibition,[9]; at 1.2 µM,-2%
same,growth inhibition,[9]; at 3.7 µM,-3%
same,growth inhibition,[9]; at 11.0 µM,7%
same,growth inhibition,[9]; at 33.0 µM,16%
same,growth inhibition,[9]; at 100.0 µM,25%
same,growth inhibition,[10]; [17],2%
same,growth inhibition,[10]; [18],76% (active)
same,growth inhibition,[10]; at 50.0 µM,25.2%
same,growth inhibition,[11]; at 1.2 µM,-7%
same,growth inhibition,[11]; at 3.7 µM,-7%
same,growth inhibition,[11]; [17],2%
same,growth inhibition,[11]; at 11.0 µM,-5%
same,growth inhibition,[11]; at 33.0 µM,28%
same,growth inhibition,[11]; [18],93% (active)
same,growth inhibition,[11]; at 50.0 µM,99% (active)
same,growth inhibition,[11]; at 100.0 µM,68%
same,growth inhibition,[12]; at 1.2 µM,-2%
same,growth inhibition,[12]; at 3.7 µM,-3%
same,growth inhibition,[12]; at 11.0 µM,-1%
same,growth inhibition,[12]; at 33.0 µM,8%
same,growth inhibition,[12]; at 100.0 µM,66%
same,growth inhibition,[13]; at 1.2 µM,-1%
same,growth inhibition,[13]; at 3.7 µM,1%
same,growth inhibition,[13]; at 11.0 µM,7%
same,growth inhibition,[13]; at 33.0 µM,16%
same,growth inhibition,[13]; at 100.0 µM,63%
same,growth inhibition,[14]; at 1.2 µM,-2%
same,growth inhibition,[14]; at 3.7 µM,1%
same,growth inhibition,[14]; at 11.0 µM,9%
same,growth inhibition,[14]; at 33.0 µM,19%
same,growth inhibition,[14]; at 100.0 µM,79% (active)
same,growth inhibition,[15]; [17],12%
same,growth inhibition,[15]; [18],96% (active)
same,growth inhibition,[15]; at 50.0 µM,65.7%
same,growth inhibition,[16]; at 1.2 µM,-1%
same,growth inhibition,[16]; at 3.7 µM,6%
same,growth inhibition,[16]; at 11.0 µM,11%
same,growth inhibition,[16]; at 33.0 µM,27%
same,growth inhibition,[16]; at 100.0 µM,64%

# Reference: PubChem BioAssay (NCI)
